# VDR inh: blocks the human vitamin D receptor. VDR-SRC2-3 peptide fluorescence polarization, 2 h. Potency, µM, for the others: max response, negative = inhibition, hits mostly inhibitors. hit rate 0.93% among 400,000. AID 504847; also: potency is read from the fitted curve at half-maximal effect
# Target sequence (P11473 whole entry, looked up): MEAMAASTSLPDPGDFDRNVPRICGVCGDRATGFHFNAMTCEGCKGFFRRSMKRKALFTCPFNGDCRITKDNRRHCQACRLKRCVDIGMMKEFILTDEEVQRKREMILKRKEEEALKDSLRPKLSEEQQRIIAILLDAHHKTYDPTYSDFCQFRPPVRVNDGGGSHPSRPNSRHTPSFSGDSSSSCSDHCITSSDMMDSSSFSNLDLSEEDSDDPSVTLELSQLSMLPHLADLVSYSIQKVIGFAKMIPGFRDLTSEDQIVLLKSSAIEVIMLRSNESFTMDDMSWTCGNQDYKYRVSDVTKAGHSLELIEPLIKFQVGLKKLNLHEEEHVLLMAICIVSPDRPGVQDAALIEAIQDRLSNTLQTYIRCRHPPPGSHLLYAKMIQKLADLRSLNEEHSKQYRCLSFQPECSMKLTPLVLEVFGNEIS
#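 After 23 nl compound addition and a short centrifugation, plates sat for 2 hours at ambient temperature; polarization of fluorescence then indicated loss of VDR binding to peptide SRC2-3.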
# Mm-Cpn inhibitor: blocks the Methanococcus maripaludis chaperonin Mm-Cpn; Potency, µM (top dose mostly 76.9 µM), for the others: at the top dose activity, negative = inhibition, most hits filed as inhibitors; purified Mm-Cpn ATPase, ADP Transcreener TR-FRET; hit rate 0.031% among 330,000; AID 504842; also: potency is read from the fitted curve at half-maximal effect; nearly all actives have a fitted effect of over 80% in size
#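 Measured: ADP formation by purified Mm-CPN. Conditions: 25 nM protein, 10 uM ATP, Tris pH 7.4 with Mg2+, K+ and DTT, 37°C for 30 min. Detection: Transcreener HTRF after 30 min at room temperature.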
# PLK1 PBD block: blocks phosphopeptide binding to human PLK1 polo-box domain | hit rate 2.8% among 360,000 | P53350 | Potency, µM, for inactives: max response, negative = inhibition, most hits filed as inhibitors | Plk1 PBD binding of FITC phosphopeptide, fluorescence polarization | AID 720504; also: potency is read from the fitted curve at half-maximal effect; series mostly up to about 57 µM; nearly all actives have a fitted effect of over 65% in size
# Sfp PPTase inh: inhibitors of Bacillus subtilis Sfp phosphopantetheinyl transferase | Q9F4F7 | Biochemical Sfp PPTase activity, qHTS | Potency, µM, inactives show largest response in the series, negative = inhibition, hits mostly inhibitors | hit rate 3.5% among 310,000 | AID 1490;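 also: the enzyme is Sfp with the accession as filed and its product quenches rhodamine fluorescence; potency is read from the fitted curve at half-maximal effect; 0% = enzyme reaction without inhibitor and -100% = no enzyme wells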
#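 After 15 min at room temperature with compound, 15 nM Sfp received 5 uM rhodamine-CoA plus 12.5 uM BHQ-2-ybbR (50 mM Hepes pH 7.6, 10 mM MgCl2). Rate came from the fluorescence difference over 30 min, ex 525/em 598 nm.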
# CCT chaperon mod: cytosolic chaperonin activity modulation | hit rate 0.3% among 360,000 | purified chaperonin ATPase assay, HTRF ADP detection, 30 min | AID 651819 | activity change, % (test concentration not listed), hits read low; in the data active = activity change below about -30%
#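 Nucleotide hydrolysis assay: TRiC at 20–40 nM final (set by batch activity) with 10 uM ATP, 30 min at 37 °C, in presence of 76 uM compound. Detection by competitive ADP HTRF, 30 min ambient.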
# G9a block: inhibitors of human histone lysine methyltransferase G9a. Q96KQ7. G9a H3K9 monomethylation, AlphaScreen, 2 h. Potency, µM (titrated, usually from 102 µM), inactives show at the top dose activity, negative = inhibition, hits mostly inhibitors. hit rate 8.8% among 350,000. AID 504332; also: potency is read from the fitted curve at half-maximal effect; nearly all actives have a fitted effect of over 75% in size
# Target sequence (Q96KQ7 913-1193 limits assumed): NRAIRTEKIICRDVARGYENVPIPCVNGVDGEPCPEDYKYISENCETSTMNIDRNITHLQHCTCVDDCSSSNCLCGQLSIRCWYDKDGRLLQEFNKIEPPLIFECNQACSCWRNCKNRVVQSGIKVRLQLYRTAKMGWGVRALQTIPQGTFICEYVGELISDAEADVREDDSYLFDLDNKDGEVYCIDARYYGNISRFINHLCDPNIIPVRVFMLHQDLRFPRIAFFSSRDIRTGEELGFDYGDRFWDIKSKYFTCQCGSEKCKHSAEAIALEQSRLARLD
#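 Compounds were preincubated with 20 nM G9a for 15 min, after which biotinylated H3K9 peptide (500 nM) and SAM (20 uM) started a 2 h room-temperature reaction. Monomethylated product was quantified by antibody-based AlphaScreen chemiluminescence.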
# Active calls of the source: *; ? = inconclusive; / = no result given; [ ] = remark or other dose. In the library only some 10% were active in any assay of this set; here they are far more common. Unless noted, calls follow the shape of the dose curve; as a rule, active = well fitted curve in the direction sought with a large enough effect; inconclusive = small, poorly fitted or top-dose-only effect, or another doubt; inactive = no such curve, though single readings can be large; an effect the other way counts as inactive or inconclusive. Unless noted, % is scaled to controls: 0 for no effect and ±100 for the full control effect.
SMILES,VDR inh,Mm-Cpn inhibitor,PLK1 PBD block,Sfp PPTase inh,CCT chaperon mod,G9a block
C=CCNC(=S)NNC(=O)COc1ccc(Br)cc1,-18%,0%,-13%,17%,0,32µM*
O=C(O)CCN1C(=O)c2ccc(NC(=O)CSc3ccccc3)cc2C1=O,?,2%,27µM*,7%,0,6%[59 µM]
C/C=C/C=C/C(=O)[C@@H]1[C@@H]([C@]2(C)OC(=O)C(C)=C2O)[C@H]2/C(=C(O)/C=C/C=C/C)C(=O)[C@]1(C)C(=O)C2(C)O (stereo partly drawn),?,1%,?,50µM*,-1,?
O=C(NCC(=O)N(CCc1ccccc1)C(C(=O)NC1CCCCC1)c1ccncc1)c1ccco1 (stereo not drawn),4%,-1%,0%,-4%,0,40µM*
COc1ccc(NC(=O)CSCc2cc(=O)c3cc(C)ccc3[nH]2)cc1,6%,/,/,/,/,-6%[59 µM]
COC(=O)c1c(-c2ccc(Cl)cc2)noc1N1CCN(c2cccc(C)c2C)CC1,13%,/,/,/,/,8%[59 µM]
CCn1c(-c2cccs2)nc2ccccc21,-20%,-6%,-6%,6%,-2,20%[59 µM]
CCc1ccccc1NC(=O)c1cn(C)c(=O)c2ccccc12,-10%,/,/,/,/,10%[59 µM]
Cc1ccc2c(c1)C1CN(C)CCC1N2C(=S)NC(=O)c1ccc(Br)cc1 (stereo not drawn),-6%,-6%,-35%,-3%,-1,22µM*
CCCCNC(=O)CSc1nc2n[nH]c(C)c2c(=N)n1-c1ccccc1CC,1%,/,/,/,/,4%[59 µM]
O=C(NN=C1CCCCCCC1)c1ccc(F)cc1,-20%,0%,19µM*,-5%,1,-8%
c1ccc(OCCOCCOc2ccccc2)cc1,1%,/,-8%,/,-4,/
CCOC(=O)c1c(C)oc2nc(C)nc(NCCCN3CCN(c4cc(C)ccc4C)CC3)c12,21%,/,/,/,/,-18%[59 µM]
CC(C)(C)N(Cc1ccccc1)C(=O)c1ccc(Cl)cc1[N+](=O)[O-],-20%,-10%,-9%,-1%,-3,?
N#CC1=C(S)N(c2ccc(F)cc2)C2(CCCCC2)NC1=O,?,1%,-23%,20µM*,1,35µM*
c1ccc(OCc2nn3c(-c4ccncc4)nnc3s2)cc1,-12%,-4%,0%,-1%,1,-34%
CCOC(=O)c1c(NC(=O)CSc2cn(CCNC(=O)c3c(F)cccc3F)c3ccccc23)sc2c1CCC2,-3%,/,/,/,/,-35%[59 µM]
COc1ccc(CN2CN(S(=O)(=O)c3ccccc3)c3nc4ccccc4nc32)cc1,14%,-1%,3%,4%,-1,-23%
NNC(=O)c1[nH]c2ccc(Cl)cc2c1-c1ccccc1,79µM*,-5%,-13%,-10%,1,-25%
CCOC(=O)c1sc(NC(=O)CSc2nnc(-c3ccco3)n2CC)c(C(=O)OCC)c1C,20%,-1%,-16%,25µM*,1,18µM*
O=C(O)C1CCCCC1C(=O)Nc1ccc2c(c1)OCCO2 (stereo not drawn),2%,1%,0%,9%,0,2.5µM*
CN(C)C(CNc1ccc(C(F)(F)F)cc1[N+](=O)[O-])c1ccccc1 (stereo not drawn),-18%,0%,-8%,-11%,2,32µM*
CC(Sc1nc(=O)cc(N)n1CCc1ccccc1)C(=O)Nc1ccccc1C#N (stereo not drawn),-14%,/,/,/,/,-22%[59 µM]
O=C(Nc1ccccc1N1CCCC1)C1CCN(C(=O)c2ccc(F)cc2)CC1,11%,0%,-10%,/,-2,50µM*
COc1ccc2[nH]c(=O)c(CN(c3ccccc3OC)S(=O)(=O)c3ccccc3)cc2c1,2%,-10%,1%,4%,-1,56µM*
SMILES,VDR inh,Mm-Cpn inhibitor,PLK1 PBD block,Sfp PPTase inh,CCT chaperon mod,G9a block
CCOCCCNCC(=O)Nc1ccc(OC(F)(F)F)cc1,-7%,-1%,-5%,1%,-2,50µM*
CN(C)c1ccc(-c2nc3ccccc3n2C)cc1,0%,-8%,27µM*,?,1,?
Cc1ccc(S(=O)(=O)N2CCCCC2)cc1C(=O)Nc1ccc(S(=O)(=O)Nc2ncccn2)cc1,?,1%,-28%,9%,-1,50µM*
CC(C)C(=O)Nc1ccccc1C(=O)OCc1cc(=O)n2nc(C3CC3)sc2n1,14%,/,/,/,/,?
Cc1cc(Cl)c2oc(C(=O)N(C)C3CCOC3)c(C)c2c1 (stereo not drawn),?,1%,3.4µM*,-2%,-1,-7%
CCOc1ccc(-c2nnc(-c3ccncc3)o2)cc1,71µM*,0%,27µM*,9%,1,-30%
Cc1ccc(CCNC(=O)CCSCc2ccccc2F)cc1,14%,/,/,/,/,2%[59 µM]
CCOc1cc2c(C#N)c(N(CC)CC)nc(N)c2c(N)n1,45µM*,/,-3%,/,-1,/
C/C(N)=C(/C#N)C(=O)CSc1nnc(NC(C)C)s1,-4%,1%,-16%,4%,2,50µM*
O=S(=O)(Nc1nc2ccccc2nc1N1CCN(c2ccccc2)CC1)c1ccc(F)cc1,2%,0%,?,-9%,0,50µM*
O=C(c1cccc(F)c1)n1nnc2ccccc21,5%,4%,?,14%,-2,-9%[12.7 µM]
O=C(NC(=S)Nc1ccc(N2CCOCC2)cc1)c1cncc(Br)c1,-17%,-2%,-8%,56µM*,-2,?
N#CC1=C2SCN(Cc3ccco3)CN2C(=O)CC1c1ccc(Cl)cc1 (stereo not drawn),?,-2%,27µM*,2.5µM*,1,1µM*
COc1ccc(NC(=O)C(=O)NCCc2csc3nc(-c4ccccc4F)nn23)cc1OC,7%,/,/,/,/,8%[59 µM]
CCC(CC)c1nnc(NC(=O)c2cc(-c3ccccc3)nc3ccccc23)s1,-4%,0%,0%,-22%,0,45µM*
COc1ccc(NC(=O)C(C/C=C(/C)Cl)C(C)=O)cc1 (stereo not drawn),2%,0%,3.8µM*,23%,-1,24%[59 µM]
O=C1C(=Cc2cccn2-c2ccccc2)C(=O)c2ccccc21,-24%,0%,-7%,?,-1,3.5µM*
CCOC(=O)CNC1CC(=O)N(c2ccc(Br)cc2)C1=O (stereo not drawn),-4%,1%,-8%,-23%,-3,10µM*
CCc1ccc(OCC(=O)Nc2ccc(Cl)c(-c3nc4ncccc4o3)c2)cc1,-13%,/,/,/,/,-3%[59 µM]
S=c1nc(Cc2ccc(Cl)cc2)[nH]c2ccccc12,1%,-6%,-20%,15%,-2,7%
CCS(=O)(=O)N1Cc2ccccc2CC1C(=O)NC(C)C12CC3CC(CC(C3)C1)C2 (stereo not drawn),-9%,0%,-5%,-2%,-2,14µM*
Nc1scc2c(C(=O)O)nn(-c3ccccc3)c(=O)c12,?,2%,/,/,/,-24%[0.501 µM]

# Screening data from PubChem BioAssay.
